Sampled rows, rich in hits. Any-hit rate of the full collection: about 11%.
HP1b binding inh: HP1-beta chromodomain-methylated histone interaction inhibition; AlphaScreen HP1-beta / biotin-H3K9me3 peptide binding; AID 540317; actives 0.56% (n = 390,000); P83916; Potency, µM (series often up to 114 µM), most hits filed as inhibitors; note: nearly all actives have a fitted effect of over 70% in size
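AlphaScreen: HP1-beta (50 nM) preformed 30 min with biotin-H3(1-18)K9me3 peptide (50 nM) in PBS pH 7.4, 0.01% Tween-20. Compound added for 30 min at RT, then streptavidin donor/nickel chelate acceptor beads (10 ug/mL) for 30 min.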
L3MBTL1 inh: L3MBTL1 (human) inhibition | AlphaScreen L3MBTL1–H3K9me1 peptide binding | Potency, µM (doses to about 57.1 µM), usual class: inhibitors | actives 0.66% (n = 230,000); note: nearly all actives have a fitted effect of over 60% in size
Target sequence (Q9Y468 whole entry, looked up): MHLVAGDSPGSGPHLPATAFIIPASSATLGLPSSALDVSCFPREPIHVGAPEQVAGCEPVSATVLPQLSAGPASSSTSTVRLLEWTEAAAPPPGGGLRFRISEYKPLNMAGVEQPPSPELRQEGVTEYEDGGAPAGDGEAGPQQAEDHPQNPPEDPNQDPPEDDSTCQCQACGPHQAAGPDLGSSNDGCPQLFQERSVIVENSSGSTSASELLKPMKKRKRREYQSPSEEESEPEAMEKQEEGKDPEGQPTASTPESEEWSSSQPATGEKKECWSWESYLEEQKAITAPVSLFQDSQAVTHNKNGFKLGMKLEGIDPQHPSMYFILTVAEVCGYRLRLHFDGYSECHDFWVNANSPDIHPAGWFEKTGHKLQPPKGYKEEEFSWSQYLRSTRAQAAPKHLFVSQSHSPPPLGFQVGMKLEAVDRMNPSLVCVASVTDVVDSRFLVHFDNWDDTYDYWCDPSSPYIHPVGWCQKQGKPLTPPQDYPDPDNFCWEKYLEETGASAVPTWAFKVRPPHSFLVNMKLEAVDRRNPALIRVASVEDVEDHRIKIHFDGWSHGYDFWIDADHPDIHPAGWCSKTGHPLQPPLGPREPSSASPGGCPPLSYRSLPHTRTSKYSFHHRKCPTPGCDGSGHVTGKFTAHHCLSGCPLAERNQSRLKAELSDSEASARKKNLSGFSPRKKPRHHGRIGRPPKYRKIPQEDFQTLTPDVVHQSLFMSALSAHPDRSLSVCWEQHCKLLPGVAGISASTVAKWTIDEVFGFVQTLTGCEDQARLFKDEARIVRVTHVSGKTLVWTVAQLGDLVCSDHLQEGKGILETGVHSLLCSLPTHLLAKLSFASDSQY
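L3MBTL1 (50 nM) pre-complexed 30 min with biotinylated H3(1-15)K9me1 peptide (75 nM), then compounds added for 30 min at room temperature; AlphaScreen streptavidin donor/nickel chelate acceptor beads (10 ug/mL final) read after 30 min dark incubation.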
JMJD2A Tudor inh: blocks the human JMJD2A Tudor domain | O75164 | AlphaScreen JMJD2A-Tudor / H3K4me3 peptide binding | Potency, µM (doses to about 114 µM), usual class: inhibitors | actives 4.4% (n = 390,000) | AID 504339; note: nearly all actives have a fitted effect of over 50% in size
G9a inh: inhibitors of human histone lysine methyltransferase G9a | G9a H3K9 monomethylation, AlphaScreen, 2 h | AID 504332 | Potency, µM (top dose mostly 102 µM), most hits filed as inhibitors | actives 8.8% (n = 350,000) | Q96KQ7; note: nearly all actives have a fitted effect of over 75% in size
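Signal arises when biotinylated H3K9 peptide, once monomethylated, bridges streptavidin donor and antibody-captured acceptor beads. Enzyme at 20 nM was preincubated 15 min with test compounds; peptide 500 nM and SAM 20 uM then reacted for 2 h.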
BAZ2B inh: inhibitors of human BAZ2B bromodomain. actives 4.4% (n = 360,000). Potency, µM (titrated, usually from 114 µM), actives largely listed as inhibitors. AlphaScreen BAZ2B-H3K14Ac peptide displacement; note: nearly all actives have a fitted effect of over 60% in size
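Multi-concentration screen (max 110 uM) measuring displacement of acetylated histone H3 peptide from BAZ2B by AlphaScreen, using 50 nM protein, 50 nM peptide and 10 ug/mL streptavidin donor plus Ni-chelate acceptor beads.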
Large screens that a line does not name were inactive; ! = a repeat was not active. Calls come from the whole dose curve; as a rule, active = well fitted inhibition curve with a large enough effect; inconclusive = small, poorly fitted or top-dose-only effect; inactive = no such curve, though single readings can be large or run the other way.

COc1ccc(C(=O)C2CCCN(Cc3cn[nH]c3-c3ccccc3)C2)cc1OC (stereo not drawn)	none
Cc1ccc(-n2nc3c(=O)n(C(C)C(=O)NCc4ccc(OC(C)C)cc4)nc(C)c3c2C)cc1 (stereo not drawn)	BAZ2B inh inconclusive (no result: L3MBTL1 inh)
Cc1ccc(C(=O)Nc2c(C)nc3ccccn3c2=O)cc1	none (no result: L3MBTL1 inh)
Cc1nnc(SCc2ccc(F)cc2)s1	none
O=C(O)C(=O)/C(=C\c1ccc([N+](=O)[O-])cc1)c1ccc2ccccc2n1	JMJD2A Tudor inh inconclusive, G9a inh 35µM, BAZ2B inh inconclusive
Cc1ccc(Nc2nnc(SCC(=O)c3ccc(Br)s3)s2)c(C)c1	G9a inh 11µM
O=C(O)C1NCCc2ccccc21 (stereo not drawn)	JMJD2A Tudor inh inconclusive, G9a inh 40µM, BAZ2B inh inconclusive
COc1ccc(OCCn2cnc(Cl)c2Cl)cc1	none
O=C1c2ccccc2C(=O)c2c1ccc1c(=O)n(C3CCCCC3)[nH]c21	JMJD2A Tudor inh 25µM, G9a inh 7.9µM, BAZ2B inh 50µM
CCOCc1cc(CN2CCN(c3ccccc3OC)CC2)c(O)c2ncccc12	JMJD2A Tudor inh 22µM, BAZ2B inh 5.6µM (no result: L3MBTL1 inh)
O=C(O)c1cccc(NC2=C(Cl)C(=O)c3ccccc3C2=O)c1	HP1b binding inh inconclusive, JMJD2A Tudor inh 56.2µM, G9a inh 7.08µM, BAZ2B inh 44.7µM
CCC(=O)c1ccc(OCCn2cncn2)cc1	none
COc1cccc(NC(=O)CSc2nn3c(=O)c(C)nnc3s2)c1	JMJD2A Tudor inh inconclusive (no result: L3MBTL1 inh)
CC1CCC(NCC(=O)Nc2cccc(S(N)(=O)=O)c2)CC1 (stereo not drawn)	JMJD2A Tudor inh 22.4µM, G9a inh 10µM, BAZ2B inh 79.4µM
O=S1(=O)c2ccccc2N(Cc2ccccc2F)c2ccccc21	none (no result: L3MBTL1 inh)
CC(=O)c1cccc(NC(=O)c2cnn(-c3cccc(C)c3)c2-n2cccc2)c1	none (no result: L3MBTL1 inh)
Sc1oc(-c2ccccc2)cc1C=Nc1ccccc1	HP1b binding inh inconclusive, JMJD2A Tudor inh 20µM, G9a inh 0.89µM, BAZ2B inh 20µM (no result: L3MBTL1 inh)
CC1(C)CC(NC(=O)c2ccccn2)CC(C)(C)N1O	JMJD2A Tudor inh inconclusive, G9a inh inconclusive, BAZ2B inh 50.1µM
Cc1ccccc1NC1=C/C(=N\S(=O)(=O)c2ccc(C(=O)O)cc2)c2ccccc2C1=O	HP1b binding inh 45µM, JMJD2A Tudor inh 40µM, G9a inh 32µM, BAZ2B inh 13µM (no result: L3MBTL1 inh)
Cc1c(-n2cc(C(=O)O)c(=O)c3cc(F)c(N4CCCC(O)C4)c(F)c32)c(=O)n(-c2ccccc2)n1C (stereo not drawn)	none (no result: L3MBTL1 inh)
CSC1=NSC2=NC(=O)/C(=C\c3coc4ccccc4c3=O)C(=N)N12	G9a inh inconclusive, BAZ2B inh inconclusive
COc1cc(C(=O)Nc2cccc(OCc3cc(=O)n4c(C)csc4n3)c2)cc(OC)c1OC	none (no result: L3MBTL1 inh)
COc1ccc(OC)c(C2Nc3c(Cl)ccc(C(=O)O)c3C3C=CCC32)c1 (stereo not drawn)	HP1b binding inh inconclusive, JMJD2A Tudor inh inconclusive, G9a inh 20µM
CCOc1cc(/C=C2/C(=N)N3C(=NC2=O)SN=C3S(C)(=O)=O)ccc1OS(=O)(=O)c1ccccc1	JMJD2A Tudor inh inconclusive, BAZ2B inh inconclusive (no result: L3MBTL1 inh, G9a inh)
Oc1ccc(NC(=S)Nc2ccccc2)cc1	G9a inh 50µM
Cc1ccc(S(=O)(=O)Nc2cc(=O)[nH]c(SCC(=O)Nc3cccc(C)c3)n2)cc1	BAZ2B inh inconclusive (no result: L3MBTL1 inh)
Cc1ccc(-n2nnnc2CNC(=O)c2cc(C(F)(F)F)cc(C(F)(F)F)c2)cc1C	none (no result: L3MBTL1 inh)
CCOC(=O)c1c(/N=C/N(C)C)sc2c1CCC2	BAZ2B inh inconclusive
COCCCNC(=O)c1c(NC(=O)Cc2coc3cc(C)ccc23)sc2c1CCCC2	none (no result: L3MBTL1 inh)
CC1(C)CN=C(c2ccccc2)NC1	none (no result: L3MBTL1 inh, G9a inh, BAZ2B inh)
COc1ccc(C(c2nnnn2C2CCCCC2)N2CCN(C)CC2)c(OC)c1 (stereo not drawn)	none
NC(=O)NCCC1=CCCCC1	none (no result: L3MBTL1 inh)
NC(=S)c1ccc[n+]([C@@H]2O[C@@H](COP(=O)([O-])OP(=O)(O)OC[C@H]3O[C@@H](n4cnc5c(N)ncnc54)[C@H](OP(=O)(O)O)[C@H]3O)C(O)C2O)c1 (stereo partly drawn)	G9a inh 17.8µM (no result: HP1b binding inh, L3MBTL1 inh, JMJD2A Tudor inh, BAZ2B inh)
Cc1nn(Cc2ccc(F)cc2)c2sc(C(=O)Nc3nccs3)cc12	none
COc1ccc(C2C(C(=O)c3ccco3)=C(O)C(=O)N2CC2CCCO2)cc1OC (stereo not drawn)	G9a inh 50µM (no result: L3MBTL1 inh)
COc1ccc(NC(=S)Nc2cccnc2)c(OC)c1	G9a inh 50µM
CSc1ccc(CCNC(=O)Cn2nc(C)n3c(cc4sccc43)c2=O)cc1	none (no result: L3MBTL1 inh)
Cc1ccc(NC(=O)c2ccc(CNS(=O)(=O)c3ccc4c(c3)C(C)(C)C(=O)N4C)cc2)cc1F	none (no result: L3MBTL1 inh)
CCCCOc1ccc(C(=O)NCC2(N3CCN(C)CC3)CCCCC2)cc1	none (no result: L3MBTL1 inh)
Cc1cc2n(n1)SC(Nc1ccc(F)cc1)N2 (stereo not drawn)	JMJD2A Tudor inh 20µM, G9a inh 1.4µM
Nc1nc(CSC(=S)N2CCN(c3ccccc3)CC2)nc(Nc2ccccc2)n1	JMJD2A Tudor inh inconclusive, G9a inh 45µM, BAZ2B inh inconclusive
CN1/C(=C\C(=O)COc2ccc3c(c2)OCO3)C(C)(C)c2ccccc21	HP1b binding inh inconclusive, JMJD2A Tudor inh inconclusive, G9a inh inconclusive, BAZ2B inh 28µM
COC(=O)c1ccc(NC(=O)CC2C(=O)N(c3cccc(OC)c3)C(=O)N2Cc2ccco2)cc1 (stereo not drawn)	G9a inh inconclusive (no result: L3MBTL1 inh)
O=C(COC(=O)c1ccc2ncsc2c1)Nc1ncc(Cl)cc1Cl	L3MBTL1 inh inconclusive, JMJD2A Tudor inh inconclusive, G9a inh inconclusive, BAZ2B inh 50µM
COc1ccc(C2Nc3ccccc3C(=O)N2Cc2ccco2)cc1OC (stereo not drawn)	HP1b binding inh inconclusive (no result: L3MBTL1 inh, G9a inh, BAZ2B inh)
Cc1ccccc1-c1noc(-c2ccc(NCc3ccco3)c([N+](=O)[O-])c2)n1	JMJD2A Tudor inh inconclusive, G9a inh inconclusive (no result: L3MBTL1 inh)
Cn1nc(C(=O)NCc2ccccc2)c2ccccc2c1=O	none (no result: L3MBTL1 inh)
CCC(C)NCCCCOc1ccc(Cl)cc1C (stereo not drawn)	JMJD2A Tudor inh 14.1µM, G9a inh inconclusive
O=C(c1ccc(F)cc1)C1CCN(CCn2c(=O)[nH]c3ccccc3c2=O)CC1	G9a inh 0.79µM!, BAZ2B inh inconclusive
N#Cc1c2ccc(OCC(=O)NCc3ccco3)cc2n2ccccc12	none (no result: L3MBTL1 inh)
Cc1cccc(NC2=CC(c3cccc(Br)c3)N(c3cccc(C)c3)C2=O)c1 (stereo not drawn)	none (no result: L3MBTL1 inh)
CCOc1ccc(CCNC(=O)c2nn(C)c3c2CSc2ccccc2-3)cc1	none (no result: L3MBTL1 inh)
CCCCn1c(N)c(N(CC(C)C)C(=O)C(C)SCc2nc3sc(C)c(C)c3c(=O)[nH]2)c(=O)[nH]c1=O (stereo not drawn)	G9a inh 35µM
CN(C)[C@@H]1CCC[C@@H]1OC(=O)C(c1ccccc1)c1ccccc1	HP1b binding inh inconclusive, JMJD2A Tudor inh 1.1µM, G9a inh 13µM, BAZ2B inh 35µM

Screens from PubChem.
